For this test, the target named is NADPH oxidase 5 (Homo sapiens) (UniProt Q96PH1). Nature of the test: compounds shifting NOX5 Amplex Red fluorescence – cell-based, HEK293-NOX5, NOX inhibitor project, primary screen (AID 1161). The following applies: HEK293-NOX5, ionomycin, 45 min, higher = more signal.
NADPH oxidase 5 (Homo sapiens), sequence (Q96PH1 whole entry, looked up): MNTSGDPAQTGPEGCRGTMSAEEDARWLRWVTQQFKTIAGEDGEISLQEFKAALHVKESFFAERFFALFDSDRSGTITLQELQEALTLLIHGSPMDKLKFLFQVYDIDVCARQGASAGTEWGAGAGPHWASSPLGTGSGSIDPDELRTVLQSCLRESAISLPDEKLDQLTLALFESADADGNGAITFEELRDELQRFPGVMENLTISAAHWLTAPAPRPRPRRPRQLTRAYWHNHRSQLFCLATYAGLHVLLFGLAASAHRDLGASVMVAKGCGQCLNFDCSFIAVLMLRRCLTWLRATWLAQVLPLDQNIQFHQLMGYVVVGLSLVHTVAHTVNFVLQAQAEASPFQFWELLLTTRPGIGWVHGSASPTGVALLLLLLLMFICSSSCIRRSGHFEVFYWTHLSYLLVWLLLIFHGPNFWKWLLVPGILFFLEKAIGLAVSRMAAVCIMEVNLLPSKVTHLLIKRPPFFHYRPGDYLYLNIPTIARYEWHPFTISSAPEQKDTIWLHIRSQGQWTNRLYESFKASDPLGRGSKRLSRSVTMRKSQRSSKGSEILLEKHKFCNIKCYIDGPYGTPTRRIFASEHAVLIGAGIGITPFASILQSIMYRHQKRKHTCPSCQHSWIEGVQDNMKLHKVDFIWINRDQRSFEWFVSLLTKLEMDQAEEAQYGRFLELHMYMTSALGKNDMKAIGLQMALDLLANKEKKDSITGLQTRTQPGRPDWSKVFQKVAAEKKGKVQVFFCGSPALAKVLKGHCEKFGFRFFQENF
Turning to `NCCCC[C@@H]1NC(=O)[C@H]2C[C@@H](C(=O)O)[C@@H](c3cccc(OCCO)c3)N2C1=O`, the z-score was 0.415.

As to `COCCOC(=O)N1C(=O)[C@@]2(c3cc(C#CCCO)ccc31)[C@H](C(=O)N1CCc3cc(OC)c(OC)cc3C1)[C@H]1C(=O)O[C@H](c3ccccc3)[C@H](c3ccccc3)N1[C@@H]2c1ccccc1OCCO`, the z-score is -0.204.

For the compound `COC(=O)[C@@]1(Cc2ccccc2)[C@@H]2[C@@H](CC(=O)[C@H]2CC(=O)C(=O)N(C)C)CN1C(=O)c1ccccc1`, the z-score is -0.461.

For `O=C1O[C@H](c2ccccc2)[C@H](c2ccccc2)N2[C@H]1[C@@H](C(=O)N1CCN(c3ncccn3)CC1)[C@]1(C(=O)Nc3ccccc31)[C@H]2c1ccc(O)cc1`, the z-score was 1.65.

Turning to `CCOC(=O)C1=CC[C@@H](c2ccccc2Cl)N(S(=O)(=O)c2ccc(C)cc2)[C@H]1c1cccc(OC)c1`, the z-score stood at 0.113.

The values above are taken from PubChem BioAssay.
